Records with an inconclusive call do not appear. A number with no mark means an inactive call. Activity calls are given as the source filed them. Calls follow the shape of the dose curve; as a rule, active = well fitted inhibition curve with a large enough effect in the repeat runs; inconclusive = weak or mixed curves, or effect the other way; inactive = no such curve, though single readings can be large or run the other way.
These compounds were tested against Nuclear receptor ROR-gamma (Homo sapiens) (UniProt P51449) (assay: qHTS assay to identify small molecule antagonists of the retinoid-related orphan receptor gamma (ROR-gamma) signaling pathway (AID 1159521; also: nearly all actives have a fitted effect of over 50% in size; as to activity change, negative = inhibition: top concentration of the series differs between compounds)). Conditions: Tet-on RORgamma CHO cells, RORE-luciferase, 16 h; series mostly up to 92.4 µM; activity change, negative = inhibition: at the top concentration.
Procedure, shortened: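 Test compounds were applied to Tet-on RORγ CHO cells 2 h ahead of doxycycline hyclate (1 uM final). Luciferase reporter activity was quantified by luminescence after 16 h at 37 C and 5% CO2.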
% is scaled to controls: 0 for no effect and ±100 for the full control effect; potency is read from the fitted curve at half-maximal effect.

| Compound | Potency | activity change, negative = inhibition |
| --- | --- | --- |
| O=C(Nc1ccc(Oc2ccc(Cl)cc2)c(Cl)c1)c1cc(I)cc(I)c1O | 23.7 µM (active) |  |
| Cc1cc(C2CCCCC2)n(O)c(=O)c1 | 23.7 µM (active) |  |
| CCc1cc(Cc2cc(CC)c(N)c(CC)c2)cc(CC)c1N | 48.6 µM (active) |  |
| CC1(C)CCC(C)(C)c2cc(C(=O)Nc3ccc(C(=O)O)cc3)ccc21 | 61.1 µM (active) |  |
| COc1cccc2c1C(=O)c1c(O)c3c(c(O)c1C2=O)C[C@@](O)(C(=O)CO)C[C@@H]3O[C@H]1C[C@H](N)[C@H](O[C@@H]2CCCCO2)[C@H](C)O1 |  | 172% [at 42.5 µM] |
| CCN1/C(=C/C=C/c2sc3ccccc3[n+]2CC)Sc2ccccc21 | 2.31 µM (active) |  |
| CCOC(=O)c1nc(C(Cl)(Cl)Cl)n(-c2ccc(Cl)cc2Cl)n1 | 21.7 µM (active) |  |
| CC(=O)N1CCN(c2ccc(OC[C@H]3CO[C@](Cn4ccnc4)(c4ccc(Cl)cc4Cl)O3)cc2)CC1 | 9.69 µM (active) |  |
| COc1cc(-c2nc(NC(=O)c3cc4cc(C)cc(C)c4n3CC(=O)O)sc2CCC2CCCCC2)c(OC)cc1Cl | 19.9 µM (active) |  |
| N#CSc1ccc(N)c([N+](=O)[O-])c1 | 48.9 µM (active) |  |
| OCc1c[nH]c2ccccc12 |  | 5.18% |
| C[C@H](CCC(=O)O)[C@H]1CC[C@H]2[C@@H]3CC[C@@H]4C[C@H](O)CC[C@]4(C)[C@H]3CC[C@]12C |  | -7.36% |
| CCC(C)Nc1ccc(NC(C)CC)cc1 (centres undefined) | 27.8 µM (active) |  |
| C=CC(=O)OCCn1c(=O)n(CCOC(=O)C=C)c(=O)n(CCOC(=O)C=C)c1=O | 12.2 µM (active) |  |
